# Tested on: Plasmodium berghei ANKA liver stage in HepG2-A16-CD81
# Test: % inhibition of liver stage parasite viability (luciferase); higher = more inhibition
# Settings: 5 µM; 48 h
# Protocol: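 Single-concentration screen of the MMV Pandemic Response Box. P. falciparum NF54 asexual blood stages: pLDH assay, 72 h at 37 °C, 2 and 20 µM, n=2. Stage IV/V gametocytes (NF54): luciferase reporter (NF54-Pfs16-GFP-Luc, 48 h), ATP bioluminescence (24 h) and PrestoBlue (48 h) at 1 and 5 µM, n=1. P. berghei liver stage (luciferase in HepG2-A16-CD81, 48 h post infection) at 5 µM, n=4. All normalised to DMSO and kill controls as % inhibition.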
row,Structure (SMILES),% inhibition of liver stage parasite viability [%]
1,COc1ccc(C(C)(C)C)cc1NC(=O)C(=O)c1ccc(OCCN2CCOCC2)c2ccccc12,15.1
2,Oc1c(C(Nc2ccccn2)c2ccccc2)ccc2cccnc12 (stereo not given),12.4
3,Cc1ccc(NC(=O)c2ccc(CN3CCN(C)CC3)cc2)cc1Nc1nccc(-c2cccnc2)n1,8.45
4,Nc1nc(O)c2ncn(COCCO)c2n1,26.7
5,CCN(CC)S(=O)(=O)c1ccc(Cl)c(C(=O)Nc2sc3c(c2C#N)CCCC3)c1,69.2
6,O=C(NC(=O)N1CCCc2ccccc21)c1ccc(Cl)cc1Cl,36.8
7,Cc1ccc(N2CCC(CCOc3ccc(S(C)(=O)=O)cc3)CC2)nn1,17.8
8,Cc1cc(O)c2c(c1)C(=O)c1c(I)c(O)c(I)c(O)c1C2=O,-49.9
9,COc1ccc(OCc2ccc(COc3c(Cl)cccc3Cl)cc2)c(Cl)c1,33.2
10,Cc1cc(C)n2nc(C(=O)NS(=O)(=O)c3c(C)cccc3OC(F)(F)F)nc2n1,37
11,Cc1cc(NS(=O)(=O)c2ccc(-c3ccc(F)cc3F)cc2)no1,43.5
12,Cc1[nH]c2ccccc2c1CC(=O)N[C@@H](Cc1ccccc1)C(=O)N(C)c1ccccc1,8.84
13,NNC(=O)c1ccncc1,22.9
14,Cc1cc(Nc2ccc(F)cc2)nc(SCc2nc3ccccc3[nH]2)n1,25.6
15,CN(C(=O)C1(c2ccc(Cl)cc2)CCC1)c1ccccc1,3.18
16,O=C(O)c1ccc(-n2nc(-c3ccccc3O)nc2-c2ccccc2O)cc1,18.6
17,CC(C)(C)c1cccc(-c2nc3cc(C(=N)N)ccc3[nH]2)c1O,26.2
18,CC(C)c1ccc(COc2cccc(-c3cc(S(C)=O)c(C#N)c(=O)[nH]3)c2)cc1 (stereo not given),32.5
19,Fc1ccc2c(/C=C/c3nnn[nH]3)c[nH]c2c1,7.99
20,O=C(NC(=O)N1CCCc2ccccc21)c1cccc(Cl)c1,11.4

row,Structure (SMILES),% inhibition of liver stage parasite viability [%]
1,O=C1NC(=O)C(Br)=C1Br,35.8
2,O=C(O)c1sccc1S(=O)(=O)n1ccc2cc(Br)ccc21,8.54
3,O=C(NCc1cccc2ccccc12)c1cccs1,-19.8
4,O=[N+]([O-])/C(Br)=C/c1ccc(Br)o1,15.9
5,CC(C)(C)c1ccc(C(=O)NC(=O)N2CCCc3ccccc32)cc1,15.6
6,C[C@@H](NC(=O)c1cccc(-c2c[nH]c(-c3cc4ccccc4cn3)n2)c1)c1ccc(F)cc1,29.1
7,Fc1ccc(-c2nc(-c3c[nH]c4ccc(Br)cc34)[nH]c2-c2ccc(F)cc2)cc1,27.7
8,NS(=O)(=O)c1ccc(NC(=O)NC(c2ccccc2)c2ccccc2)cc1,19.3
9,NC(=O)c1ccccc1NC(=O)c1ccc(C(=O)Nc2ccccc2C(N)=O)cc1,42
10,O=C(O)c1cc(-c2ccc(Br)cc2)nc2ccc(Cl)cc12,-34.6
11,Nc1nc(O)ncc1F,7.9
12,CC(C)(C)NC(=O)[C@@H]1C[C@@H]2CCCC[C@@H]2CN1C[C@@H](O)[C@H](Cc1ccccc1)NC(=O)[C@H](CC(N)=O)NC(=O)c1ccc2ccccc2n1,26.6
13,O=c1nc(N2CCN(CC3CCCCC3)CC2)sc2c([N+](=O)[O-])cc(C(F)(F)F)cc12,33.1
14,Cc1nc(N(C)C(=O)Cc2ccc(-c3ccccn3)cc2)sc1S(N)(=O)=O,24.8
15,O=c1cc(OCc2ccccc2)ccn1Cc1ccccc1,20.3
16,COc1c(F)c(F)cc2c(=O)c(C(=O)O)cn(C3CC3)c12,15.1
17,CN1c2ccc(Cl)cc2N(c2ccccc2)C(=O)c2cn(Cc3ccc(CN4CCOCC4)cc3)nc21,38.6
18,Fc1ccc2c(/C=C/c3cccnc3)c[nH]c2c1,-23.8
19,CCc1cc(Nc2cc(=O)n(CCN3CCN(C(=O)c4ccccc4)CC3)c(=O)[nH]2)ccc1C,10.7
20,Cn1c2ccccc2c(=O)c2c(O)cccc21,29.3
